The target of test [1] is Glutathione peroxidase 1 (Homo sapiens) (UniProt P07203). As to the kind of experiment: Primary qHTS Assay for Inhibitors of Recombinant Selenoprotein Glutathione Peroxidase 1 (GPX1) (AID 1845191). Also: nearly all actives have a fitted effect of over 65% in size. The method, boiled down: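 GR-coupled assay: compounds preincubated 30 min at room temperature with GPX1, then reaction started with CHP; final 10 nM GPX1, 1 mM GSH, 0.5 mM CHP, 0.5 mM NADPH, 100 nM GR, 0.01% BSA, pH 7.5 Tris buffer. NADPH fluorescence (340/450 nm) read at 0 and 15 min.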
Chain of Glutathione peroxidase 1 (Homo sapiens) (P07203 whole entry, looked up): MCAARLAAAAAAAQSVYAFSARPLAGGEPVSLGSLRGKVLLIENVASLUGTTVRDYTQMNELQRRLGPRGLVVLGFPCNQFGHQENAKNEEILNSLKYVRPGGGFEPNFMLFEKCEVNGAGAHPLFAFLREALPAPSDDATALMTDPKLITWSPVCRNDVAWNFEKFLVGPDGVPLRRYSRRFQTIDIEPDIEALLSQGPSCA

The target in test [2] is Phospholipid hydroperoxide glutathione peroxidase GPX4 (Homo sapiens) (UniProt P36969). As to the kind of experiment: Primary qHTS Assay for Inhibitors of Recombinant Selenoprotein Glutathione Peroxidase 4 (GPX4) (AID 1845192). Also: nearly all actives have a fitted effect of over 65% in size. Also: potency is read from the fitted curve at half-maximal effect. The method, boiled down:
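GR-coupled assay: recombinant GPX4 preincubated 30 min with compound at room temperature; final 200 nM GPX4, 1 mM GSH, 0.5 mM cumene hydroperoxide, 0.5 mM NADPH, 100 nM GR, 0.01% BSA, pH 7.5 Tris. NADPH fluorescence (340/450 nm) read at 0 and 15 min.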
(In general: In qHTS, concentration-response curves come from the screen itself.)

The target in test [3] is Metallo-beta-lactamase type 2 (Klebsiella pneumoniae) (UniProt C7C422). As to the kind of experiment: qHTS to identify inhibitors of the New Delhi Metallo-beta-lactamase (NDM): assay validation screen against the NCATS LOPAC Collection (AID 1794843).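 Also: nitrocefin turnover by NDM-1 measured as 485 nm absorbance at plateau; series mostly up to about 38 µM.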 The method, boiled down:
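NDM-1 at 2 nM final in 50 mM HEPES pH 7.0, 1 uM ZnSO4, 0.01% Tween20, preincubated with LOPAC compounds pinned in DMSO; 50 uM nitrocefin (stock) added. Hydrolysis read as absorbance at 485 nm in the plateau phase.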

Data on 44 compounds can be found in PubChem BioAssay (NCATS).

Records with an inconclusive call do not appear. Active and inactive are the calls of the source. Calls follow the shape of the dose curve; as a rule, active = well fitted curve in the direction sought with a large enough effect; inconclusive = small, poorly fitted or top-dose-only effect, or another doubt; inactive = no such curve, though single readings can be large; an effect the other way counts as inactive or inconclusive.

Chain of Phospholipid hydroperoxide glutathione peroxidase GPX4 (Homo sapiens) (P36969 whole entry, looked up): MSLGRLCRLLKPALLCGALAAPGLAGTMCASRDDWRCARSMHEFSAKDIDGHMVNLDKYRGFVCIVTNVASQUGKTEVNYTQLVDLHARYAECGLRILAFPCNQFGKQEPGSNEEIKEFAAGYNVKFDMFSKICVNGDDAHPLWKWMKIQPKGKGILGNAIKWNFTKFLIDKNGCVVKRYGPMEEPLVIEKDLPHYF
Chain of Metallo-beta-lactamase type 2 (Klebsiella pneumoniae) (C7C422 whole entry, looked up): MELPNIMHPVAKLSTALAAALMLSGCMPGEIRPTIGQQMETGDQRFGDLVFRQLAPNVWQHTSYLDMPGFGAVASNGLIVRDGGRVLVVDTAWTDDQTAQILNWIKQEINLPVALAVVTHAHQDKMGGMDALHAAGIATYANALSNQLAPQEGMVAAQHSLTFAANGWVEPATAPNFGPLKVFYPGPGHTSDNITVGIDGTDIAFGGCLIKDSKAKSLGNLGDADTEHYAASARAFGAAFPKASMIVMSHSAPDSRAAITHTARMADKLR

Consider `Oc1ccc2c3c1O[C@H]1[C@@H](O)CC[C@@]4(O)[C@@H](C2)N(CC2CCC2)CC[C@]314`, for which the Potency entry in test [1] and in test [2] was “inactive” throughout.

As to `CC(C)(O)[C@@H]1C2OC(=O)[C@@H]1[C@]1(O)C[C@H]3O[C@]34C(=O)O[C@H]2[C@]14C` (tested in a mixture with another compound), the Potency result in test [3], in test [1] and in test [2] was “inactive” each time.

With `O=[N+]([O-])c1ccccc1`, the Potency entry in test [1] and in test [2] was “inactive” in each case.

For `CCCCCCCCCC(=O)O[C@H]1CC[C@H]2[C@@H]3CCC4=CC(=O)CC[C@]4(C)[C@H]3CC[C@]12C`, the Potency result in test [1] is “inactive”.

As to `CC(C)(O)[C@H]1O[C@H]2CC[C@@]3(C)[C@@](O)(CC[C@H]4Cc5c([nH]c6ccccc56)[C@@]43C)C2=CC1=O`, the Potency entry in test [1] and in test [2] was “inactive” throughout.

On to `N#CCCN`, for which the Potency result in test [1] and in test [2] was “inactive” throughout.

Regarding `CCC1C(C)=NN=C(c2ccc(OC)c(OC)c2)c2cc(OC)c(OC)cc21` (stereo not given), the Potency result in test [1] and in test [2] was “inactive” throughout.

For the compound `CCOC(=O)c1ccccc1C(=O)OCC`, the Potency result in test [1] and in test [2] was “inactive” each time.

For the compound `FC(F)OC(F)(F)C(F)Cl` (stereo not given), the Potency entry in test [1] and in test [2] was “inactive” throughout.

With `CC[C@H]1CN2CC[C@H]1C[C@H]2[C@H](O)c1ccnc2ccc(OC)cc12`, the Potency result in test [1] and in test [2] was “inactive” throughout.

For the compound `CC(C)CCON=O`, the Potency result in test [1] and in test [2] was “inactive” throughout.

As to `Oc1ccc2c3c1O[C@H]1c4oc5ccccc5c4C[C@@]4(O)C(C2)N(CC2CC2)CCC314` (stereo not given in full), the Potency result in test [1] and in test [2] was “inactive” in each case.

In the case of `Cc1ccccc1-n1c(CF)nc2ccc(N)cc2c1=O`, the Potency in test [2] is 17.8 µM (active).

On to `OC1(c2ccc(Cl)cc2)c2ccccc2C2=NCCN21` (stereo not given), for which the Potency entry in test [1] and in test [2] was “inactive” throughout.

With `ClC1C(Cl)C(Cl)C(Cl)C(Cl)C1Cl` (stereo not given), the Potency result in test [1] and in test [2] was “inactive” throughout.

For `O=C1C2CC=CCC2C(=O)N1SC(Cl)(Cl)Cl` (stereo not given), the Potency in test [2] is 14.1 µM (active).

Regarding `CC(C)(O)[C@@H]1[C@H]2OC(=O)[C@@H]1[C@]1(O)C[C@H]3O[C@]34C(=O)O[C@H]2[C@]14C`, the Potency result in test [1] and in test [2] was “inactive” in each case.

`CC1CCC(C(C)C)C(OC(=O)c2ccccc2N)C1` (stereo not given): the Potency entry in test [1] and in test [2] was “inactive” in each case.

As to `CC1=C2C[C@H]3[C@@H](CC=C4C[C@@H](O)CC[C@@]43C)[C@@H]2CC[C@]12O[C@@H]1C[C@H](C)CN[C@H]1[C@H]2C`, the Potency result in test [1] and in test [2] was “inactive” in each case.

Turning to `CCNC1(c2cccs2)CCCCC1=O` (stereo not given), the Potency result in test [1] and in test [2] was “inactive” each time.

`O=C(O)C(Cl)(Cl)Cl`: the Potency entry in test [1] and in test [2] was “inactive” throughout.

With `CC1C/C=C/C(O)C(O)CC/C=C/c2cc(O)cc(O)c2C(=O)O1` (stereo not given), the Potency entry in test [1] and in test [2] was “inactive” throughout.

With `Ic1ccccc1CNC1C2CCN(CC2)C1C(c1ccccc1)c1ccccc1` (stereo not given), the Potency entry in test [1] and in test [2] was “inactive” each time.

With `CC1=CC2/C=C(\C)CCC(O)C3OC(C)(C)OC3CC(=O)OC23C(=O)NC(CC(C)C)C3C1C` (stereo not given), the Potency result in test [1] and in test [2] was “inactive” in each case.

As to `COC([CH2][Hg])CNC(=O)c1ccccc1OCC(=O)O` (stereo not given), the Potency result in test [1] and in test [2] was “inactive” each time.

`C[C@]12CCC(=O)C=C1C=C[C@@H]1[C@@H]2CC[C@@]2(C)[C@H]1CC[C@@]2(O)CCC(=O)O`: the Potency entry in test [1] and in test [2] was “inactive” each time.

`CC(N)Cc1ccc(O)cc1` (stereo not given): the Potency result in test [1] and in test [2] was “inactive” in each case.

As for `C=CC[C@]1(O)CC[C@H]2[C@@H]3CCC4=CCCC[C@@H]4[C@H]3CC[C@@]21C`, the Potency entry in test [1] and in test [2] was “inactive” throughout.

With `CCCCCCC(=O)O[C@H]1CC[C@H]2[C@@H]3CC[C@H]4CC(=O)C=C(C)[C@]4(C)[C@H]3CC[C@]12C`, the Potency result in test [1] is “inactive”. Further, in test [2], the Potency is 6.31 µM (active).

Take `O=[N+]([O-])C(Br)(CO)CO`: the Potency entry in test [1] and in test [2] was “inactive” in each case.

Regarding `CCCCNCC(O)c1ccc(O)cc1` (stereo not given), the Potency entry in test [1] and in test [2] was “inactive” in each case.

For the compound `CCCC(=O)OC(C(Cl)(Cl)Cl)P(=O)(OC)OC` (stereo not given), the Potency entry in test [1] and in test [2] was “inactive” throughout.

For `NCC(O)c1cccc(O)c1` (stereo not given), the Potency entry in test [1] and in test [2] was “inactive” in each case.

For `CCN(CC)C(=O)N[C@H]1C[C@@H]2c3cccc4[nH]cc(c34)C[C@H]2N(C)C1`, the Potency entry in test [1] and in test [2] was “inactive” throughout.

Consider `CC[C@H](C)[C@H]1O[C@]2(C=C[C@@H]1C)C[C@@H]1C[C@@H](C/C=C(\C)[C@@H](O[C@H]3C[C@H](OC)[C@@H](O[C@H]4C[C@H](OC)[C@@H](O)[C@H](C)O4)[C@H](C)O3)[C@@H](C)/C=C/C=C3\CO[C@@H]4[C@H](O)C(C)=C[C@@H](C(=O)O1)[C@]34O)O2`, for which the Potency in test [2] was 5.01 µM (active).

Consider `C[C@@H]([C@H](O)c1ccccc1)N(C)C`, for which the Potency result in test [1] and in test [2] was “inactive” throughout.

Consider `CC(C)CCC(=O)O[C@H]1CC[C@H]2[C@@H]3CCC4=CC(=O)CC[C@]4(C)[C@H]3CC[C@]12C`, for which the Potency result in test [1] and in test [2] was “inactive” each time.

Consider `COc1ccccc1CN[C@H]1C2CCN(CC2)[C@H]1C(c1ccccc1)c1ccccc1`, for which the Potency result in test [1] and in test [2] was “inactive” throughout.

Consider `CC(=O)O[C@H]1CC[C@H]2[C@@H]3CCC4=CC(=O)CCC4=C3C=C[C@]12C`, for which the Potency result in test [1] was “inactive”. Also, the Potency in test [2] is 22.4 µM (active).

Consider `CCNCC(O)c1cccc(O)c1` (stereo not given), for which the Potency result in test [1] and in test [2] was “inactive” each time.

For the compound `NNC(N)=O`, the Potency entry in test [1] and in test [2] was “inactive” throughout.

As for `NC(=O)c1cc(N2CC2)c([N+](=O)[O-])cc1[N+](=O)[O-]`, the Potency result in test [1] and in test [2] was “inactive” in each case.

In the case of `CCC1(CC)C(=O)NC(=O)N(C)C1=O`, the Potency result in test [1] and in test [2] was “inactive” in each case.

As to `C[C@]12CC[C@H]3[C@@H](CCC4=C(O)C(=O)CC[C@@H]43)[C@@H]1CC[C@@H]2OC(=O)CCC1CCCC1`, the Potency result in test [1] is “inactive”. The Potency in test [2] is 14.1 µM (active).
